{"source": "paper PMC4336329", "about": "(PLoS ONE, 2015)", "note": "About 14,000 (4.5%) of roughly 310,000 compounds showed an effect of 50% or more. Effects have a minus sign here. What follows is part of a selection rich in strong results, with near analogues and random picks from the rest.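 Further: peak tail current of the secondary pulse compared with the same well before compound.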"}
{"target": "human ether-à-go-go-related gene (hERG) potassium channel (human, UniProt Q12809)", "sequence (Q12809 whole entry, looked up)": "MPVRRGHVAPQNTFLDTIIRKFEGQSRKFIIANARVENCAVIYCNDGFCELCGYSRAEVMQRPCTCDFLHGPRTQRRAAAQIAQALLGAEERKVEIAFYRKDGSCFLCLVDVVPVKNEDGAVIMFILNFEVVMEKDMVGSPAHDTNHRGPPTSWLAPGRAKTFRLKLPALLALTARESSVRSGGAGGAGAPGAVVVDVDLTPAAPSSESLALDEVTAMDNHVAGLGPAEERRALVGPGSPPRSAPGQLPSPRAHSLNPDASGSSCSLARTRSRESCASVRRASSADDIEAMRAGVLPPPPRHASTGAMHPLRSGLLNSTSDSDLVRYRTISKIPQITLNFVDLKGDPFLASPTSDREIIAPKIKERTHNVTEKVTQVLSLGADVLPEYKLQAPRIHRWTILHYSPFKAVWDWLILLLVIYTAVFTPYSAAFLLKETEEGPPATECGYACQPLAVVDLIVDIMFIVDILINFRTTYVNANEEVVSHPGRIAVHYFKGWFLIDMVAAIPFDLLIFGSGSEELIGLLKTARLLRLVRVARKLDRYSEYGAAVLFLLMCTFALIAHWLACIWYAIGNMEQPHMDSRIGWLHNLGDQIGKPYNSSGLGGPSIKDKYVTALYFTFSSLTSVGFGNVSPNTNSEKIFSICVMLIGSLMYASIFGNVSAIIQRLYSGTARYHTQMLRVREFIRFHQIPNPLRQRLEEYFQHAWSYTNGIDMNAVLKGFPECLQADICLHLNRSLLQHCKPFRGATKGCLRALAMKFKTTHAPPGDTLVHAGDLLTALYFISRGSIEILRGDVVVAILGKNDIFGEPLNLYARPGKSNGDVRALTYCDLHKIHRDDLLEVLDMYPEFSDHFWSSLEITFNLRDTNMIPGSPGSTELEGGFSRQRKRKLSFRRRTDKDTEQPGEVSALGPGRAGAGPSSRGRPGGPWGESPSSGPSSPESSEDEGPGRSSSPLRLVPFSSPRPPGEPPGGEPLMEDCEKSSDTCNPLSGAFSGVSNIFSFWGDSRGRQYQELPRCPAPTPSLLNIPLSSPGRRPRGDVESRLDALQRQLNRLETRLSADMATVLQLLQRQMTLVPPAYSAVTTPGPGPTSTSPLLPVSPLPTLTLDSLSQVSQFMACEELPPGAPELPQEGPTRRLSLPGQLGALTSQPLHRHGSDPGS", "assay": "primary screen, population patch clamp on CHO cells stably expressing hERG; higher = less effect of the substance", "units": {"hERG current change (%, negative = inhibition) at 10uM": "%"}}
{"smiles": "CCOC(=O)C1CCN(C2=NC(=O)/C(=C/c3ccccc3OC)S2)CC1", "hERG current change (%, negative = inhibition) at 10uM": -22.9}
{"smiles": "COC(=O)c1cc(Br)c(=O)n(-c2ccc(F)cc2)c1", "hERG current change (%, negative = inhibition) at 10uM": -63.9}
{"smiles": "COc1ccccc1CC(=O)N(Cc1ccccc1)c1ccc(C)cc1", "hERG current change (%, negative = inhibition) at 10uM": -16}
{"smiles": "CCN(CC)S(=O)(=O)c1ccc2c(c1)nc(CCC(=O)OCC(=O)Nc1c(F)cccc1F)n2C", "hERG current change (%, negative = inhibition) at 10uM": -34.6}
{"smiles": "Cc1c(C(=O)NC2CCOC2)oc2c(F)cccc12", "note": "(stereo not shown)", "hERG current change (%, negative = inhibition) at 10uM": 30.1}
{"smiles": "O=C(CSc1ccc(-c2cccs2)nn1)Nc1ccccc1", "hERG current change (%, negative = inhibition) at 10uM": -35}
{"smiles": "CCc1ccc(OCC(=O)O/N=C(\\N)Cc2ccc([N+](=O)[O-])cc2)cc1", "hERG current change (%, negative = inhibition) at 10uM": -53.9}
{"smiles": "CCC(NC(=O)c1ccccc1NC(=O)c1ccco1)C(=O)NNC(=O)c1ccc(OC)cc1", "note": "(stereo not shown)", "hERG current change (%, negative = inhibition) at 10uM": 10.3}
{"smiles": "O=C(Nc1ccc(S(=O)(=O)Nc2ncccn2)cc1)C1COc2ccccc2O1", "note": "(stereo not shown)", "hERG current change (%, negative = inhibition) at 10uM": 11.1}
{"smiles": "COc1cccc(CNC(=O)C2=Cc3cccc(OC)c3OC2)c1", "hERG current change (%, negative = inhibition) at 10uM": 4.36}
{"smiles": "Cc1cccc(Nc2nc(N)nc(CN3CCN(c4ccc(F)cc4)CC3)n2)c1", "hERG current change (%, negative = inhibition) at 10uM": -73.3}
{"smiles": "COCCCn1c(=O)/c(=C\\c2ccccc2OC(F)F)s/c1=C(/C#N)C(=O)NCCOC", "hERG current change (%, negative = inhibition) at 10uM": -11.5}
{"smiles": "COc1ccc(-n2c(C)c(C)c3c(NCCN(C)C)ncnc32)cc1", "hERG current change (%, negative = inhibition) at 10uM": -32.4}
{"smiles": "Cc1ccc(C)c(NS(=O)(=O)c2cc(C(=O)N3CCc4ccccc4C3)ccc2Cl)c1", "hERG current change (%, negative = inhibition) at 10uM": 8.24}
{"smiles": "O=S(N1CCCCC1)C12CC3CC(CC(C3)C1)C2", "note": "(stereo not shown)", "hERG current change (%, negative = inhibition) at 10uM": -6.95}
{"smiles": "COc1ccc(CCC(C)N2CCc3ccccc3C2)cc1", "note": "(stereo not shown)", "hERG current change (%, negative = inhibition) at 10uM": -61.7}
{"smiles": "Cc1cc2oc(=O)cc(CN3CCCCC3C)c2cc1C(C)C", "note": "(stereo not shown)", "hERG current change (%, negative = inhibition) at 10uM": -22}
{"smiles": "O=c1c2cc([N+](=O)[O-])ccc2nc2n1CCCC2", "hERG current change (%, negative = inhibition) at 10uM": 4.82}
{"smiles": "COc1ccc(-c2sc(Nc3ccccc3)n[n+]2-c2ccc(F)cc2)c(C)c1C.[Cl-]", "hERG current change (%, negative = inhibition) at 10uM": -74.5}
{"smiles": "CCN(CC)S(=O)(=O)c1cccc(C(=O)OC2CC(C)OC2=O)c1", "note": "(stereo not shown)", "hERG current change (%, negative = inhibition) at 10uM": 12.7}
{"smiles": "O=C(CSc1nc2c(c(=O)n1-c1ccc(Cl)cc1)SCC2)N1CCCC1", "hERG current change (%, negative = inhibition) at 10uM": -17.4}
{"smiles": "O=C(O)c1ccc(NC(=O)c2cccs2)cc1", "hERG current change (%, negative = inhibition) at 10uM": 10.1}
{"smiles": "CCOC(=O)c1cc(-c2nnc(SCC(=O)Nc3ccc(F)cc3)o2)c(C)nc1C", "hERG current change (%, negative = inhibition) at 10uM": 7.9}
{"smiles": "CC(=O)N1N=C(c2cccc([N+](=O)[O-])c2)OC1c1ccc(Cl)cc1Cl", "note": "(stereo not shown)", "hERG current change (%, negative = inhibition) at 10uM": 8.14}
{"smiles": "Cn1cccc1CC(=O)NNC(=S)NC(=O)c1ccccc1Br", "hERG current change (%, negative = inhibition) at 10uM": 13.1}
{"smiles": "O=C(Cn1cncn1)N/N=C/c1cccc(Cl)c1", "hERG current change (%, negative = inhibition) at 10uM": 16.3}
{"smiles": "O=C(CSc1cn[nH]n1)Nc1ccccc1C(F)(F)F", "hERG current change (%, negative = inhibition) at 10uM": 8.13}
{"smiles": "CC(O)C(=O)O.COc1ccc(CN(CC(O)COc2cccc3[nH]cc(C)c23)C(C)(C)C)cc1", "note": "(stereo not shown)", "hERG current change (%, negative = inhibition) at 10uM": -60.6}
{"smiles": "O=C(CSc1nc2cc(Cl)c(Cl)cc2[nH]1)c1ccc2c(c1)OCO2", "hERG current change (%, negative = inhibition) at 10uM": 7.8}
{"smiles": "N#C/C(=C\\c1ccc(-c2nc3ccccc3s2)o1)C(N)=O", "hERG current change (%, negative = inhibition) at 10uM": 5.03}
{"smiles": "O=C(CSc1nc(=O)n(CCCN2CCOCC2)c2c1CCCC2)Nc1ccc(F)c(F)c1", "hERG current change (%, negative = inhibition) at 10uM": -58}
{"smiles": "COc1ccc(CN(C2CCCC2)S(=O)(=O)c2ccc(-n3cnnn3)cc2)cc1OC", "hERG current change (%, negative = inhibition) at 10uM": -64}
{"smiles": "CCCCCCCSc1nnc(-c2ccccc2N)c(=O)[nH]1", "hERG current change (%, negative = inhibition) at 10uM": 6.86}
{"smiles": "CN(C)CCCNC(=O)N1c2ccccc2Sc2ccccc21", "hERG current change (%, negative = inhibition) at 10uM": 1.39}
{"smiles": "CCN(CC)S(=O)(=O)c1cc(NC(=O)[C@@H](NC(N)=O)C(C)C)ccc1C", "hERG current change (%, negative = inhibition) at 10uM": 15.5}
{"smiles": "Cn1ccnc1SCC(=O)c1cc2ccccc2o1", "hERG current change (%, negative = inhibition) at 10uM": 4.65}
{"smiles": "COc1ccc(C(=O)Nc2ccccc2C(N)=O)cc1", "hERG current change (%, negative = inhibition) at 10uM": -18.9}
{"smiles": "NC(=O)c1ccc(SCC(=O)OCC(=O)NCC2CCCCC2)c([N+](=O)[O-])c1", "hERG current change (%, negative = inhibition) at 10uM": -5.21}
{"smiles": "COc1ccc(F)cc1C(=O)C1CCCN(Cc2cccn2-c2ccccn2)C1", "note": "(stereo not shown)", "hERG current change (%, negative = inhibition) at 10uM": -83.5}
{"smiles": "O=C(CCC(=O)N1CCOCC1)c1ccc(F)cc1", "hERG current change (%, negative = inhibition) at 10uM": 36.5}
{"smiles": "CC(C)(CC(=O)O)CC(=O)N1CCCN(c2nccc(C(F)(F)F)n2)CC1", "hERG current change (%, negative = inhibition) at 10uM": 17.8}
{"smiles": "CCCC(=O)NC(C)C(c1cccs1)N1CCN(c2ccccc2)CC1", "note": "(stereo not shown)", "hERG current change (%, negative = inhibition) at 10uM": -7.64}
{"smiles": "Cc1sc2ncnc(NCC(C)(C)N3CCOCC3)c2c1C", "hERG current change (%, negative = inhibition) at 10uM": -71.7}
{"smiles": "CC(C)CN(C(=O)COC(=O)C(C)N1C(=O)c2ccccc2C1=O)c1c(N)n(Cc2ccccc2)c(=O)[nH]c1=O", "note": "(stereo not shown)", "hERG current change (%, negative = inhibition) at 10uM": -7.78}
{"smiles": "O=C(NCCCN1CCOCC1)c1ccc2ccccc2c1", "hERG current change (%, negative = inhibition) at 10uM": -2.68}
{"smiles": "Cc1ccc(NC(=O)[C@H](NC(=O)[C@@H]2Cc3ccccc3CN2)c2ccccc2)cc1C", "hERG current change (%, negative = inhibition) at 10uM": -37.9}
{"smiles": "CC1=NN(c2ccccc2)C(=O)/C1=C/c1c(O)n(-c2ccc(F)cc2)[nH]c1=O", "hERG current change (%, negative = inhibition) at 10uM": 46}
{"smiles": "OCCC1CN(Cc2cc3c(cc2Cl)OCO3)CCN1Cc1ccccc1", "note": "(stereo not shown)", "hERG current change (%, negative = inhibition) at 10uM": -45.3}
{"smiles": "CC1(O)N(Cc2ccccc2)C(=O)OC12CCCCC2", "note": "(stereo not shown)", "hERG current change (%, negative = inhibition) at 10uM": 9.89}
{"smiles": "Cc1ccc(C2(c3ccccc3)NC(=O)N(CC(=O)NCc3ccccc3)C2=O)cc1C", "note": "(stereo not shown)", "hERG current change (%, negative = inhibition) at 10uM": -23}
{"smiles": "Cn1c(CCN2CCN(c3ccccn3)CC2)nc2cc(NC(=O)COc3ccc(Cl)cc3)ccc21", "hERG current change (%, negative = inhibition) at 10uM": -22.7}
{"smiles": "CC(C)=CCN1CCN(CCCn2cccn2)CC1CCO", "note": "(stereo not shown)", "hERG current change (%, negative = inhibition) at 10uM": -11.8}
